# From the supplement of paper PMC10498489
# The whole screen tested about 2,300 compounds, of which about 330 (14%) showed activity.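 How the source made its calls: active = median modified Z-score above 1.96; inactive = 1.96 or below.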 A selection follows.
# Test system: HepG2 Srxn1-GFP reporter cells (+30 nM CDDO-Me)
# Assay: Srxn1-GFP intensity median modified Z-score relative to plate median; higher = stronger NRF2 / oxidative stress reporter activation, active = hit call of the paper
# Details: 10 µM; exposure time: 24h
# Procedure, shortened: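 Compound at 10 μM was applied with an NRF2 activator at 30 nM to HepG2 Srxn1-GFP BAC reporter cells for 24 h, in DMSO at no more than 0.1%, using three replicate 96-well plates seeded at 20,000 cells per well. Fixed, Hoechst-stained cells were imaged confocally and cytoplasmic GFP was scored for each cell, with images under 100 cells left out. The figure reported is the replicate median of the per-plate modified Z-score of GFP intensity. Scaling relied on 1.4826 × median absolute deviation.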
row,SMILES,Srxn1-GFP intensity median modified Z-score
1,CCCCOC(=O)c1ccc(O)cc1 [euspeclibcmpd905],0.67 (inactive)
2,CN1CCN(C(=O)Oc2c3nccnc3c(O)n2-c2ccc(Cl)cn2)CC1 [euspeclibcmpd2130],-0.245 (inactive)
3,CN(Cc1cnc2[nH]c(=N)[nH]c(=N)c2n1)c1ccc(C(=O)NC(CCC(=O)O)C(=O)O)cc1 (configuration not stated) [euspeclibcmpd190],8.95 (active)
4,S=c1[nH]c2ccccc2s1 [euspeclibcmpd1954],-0.455 (inactive)
5,CCCCCCOC(=O)N=C(N)c1ccc(NCc2nc3cc(C(=O)N(CCC(=O)OCC)c4ccccn4)ccc3n2C)cc1 [euspeclibcmpd2169],0.57 (inactive)
6,CCOC(=O)CCCCCCCCCCCCC1C=CCC1 (stereo not drawn) [euspeclibcmpd2000],-0.411 (inactive)
7,COc1cc(Cc2c[nH]c(=N)[nH]c2=N)cc(OC)c1OC [euspeclibcmpd310],0.316 (inactive)
8,N=C(N)NC(=O)c1nc(Cl)c(=N)[nH]c1N [euspeclibcmpd18],1.07 (inactive)
9,CC(C)CCCC(C)C1CCC2C3=CCC4CC(O)CCC4(C)C3CCC21C (stereo not drawn) [euspeclibcmpd1991],-0.131 (inactive)
10,CN1CC(=O)N2C(Cc3c([nH]c4ccccc34)[C@H]2c2ccc3c(c2)OCO3)C1=O (stereo partly drawn) [euspeclibcmpd833],-0.451 (inactive)
11,CN=C(NC#N)NCCSCc1[nH]cnc1C [euspeclibcmpd338],3.04 (active)
12,O=C(O)[C@]1(O)C[C@@H](O)[C@@H](O)[C@H](O)C1 [euspeclibcmpd1500],-0.119 (inactive)
13,CC(C)CCCC(C)[C@H]1CCC2C3CC=C4CC(=O)CC[C@]4(C)C3CC[C@@]21C (some centres not stated) [euspeclibcmpd1330],-0.35 (inactive)
14,CCOc1cc(/C=C/C(=O)O)ccc1OC,0.394 (inactive)
15,CC(=O)Nc1ccc(OC(C)=O)cc1 [euspeclibcmpd1187],-0.386 (inactive)
16,CCn1c2cc(=N)ccc-2c2ccc(N)cc2c1-c1ccccc1 [euspeclibcmpd1148],4.33 (active)
17,O=C1CC2(CCCC2)CC(=O)N1CCCCN1CCN(c2ncccn2)CC1 [euspeclibcmpd948],0.569 (inactive)
